The results in this text go back to PubChem BioAssay.

For test [1], the system named is TRPC4 beta (transient receptor potential cation channel C4), mouse. As to the kind of experiment: activators of mouse TRPC4 channel, confirmation, cell-based, Fluo4 calcium, HEK293 TRPC4beta/mu-opioid, duplicates, 10 µM (AID 2426;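 active = fluorescence ratio normalized to control raised more than 50% in primary screen plus both repeat runs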). Conditions: Fluo4 calcium fluorescence, at 10 µM; hits give high values.
The test system of test [2] is transient receptor potential cation channel C4 beta (TRPC4), mouse. Description: activators of mouse TRPC4 channel, confirmation, cell-based, second round, Fluo4, HEK293 TRPC4beta/mu-opioid, 1 µM (AID 2461;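 active = primary screen active and over 50% activation in each of two duplicate runs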). Conditions: Fluo4 calcium fluorescence, at 1 µM; hits give high values.
The test system of test [3] is TRPC4 (transient receptor potential cation channel C4 beta), mouse. Description: positive allosteric modulators of mouse TRPC4, confirmation, cell-based, second round, Fluo-4, HEK293 TRPC4beta/mu-opioid, 1 µM (AID 2554;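 active = primary screen hit whose fluorescence ratio, in both repeats, exceeds the weak agonist control mean by 3 SD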). Conditions: DAMGO EC20, Fluo-4 calcium flux, at 1 µM; hits give high values. Background: A change in cytosolic calcium serves as a functional read-out for many receptors and channels.

Test [4] relates to TRPC4 beta (transient receptor potential cation channel C4), mouse. As to the kind of experiment: positive allosteric modulators of mouse TRPC4, confirmation, cell-based, Fluo-4, HEK293 TRPC4beta/mu-opioid (AID 2555;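 active = primary screen hit whose calcium fluorescence ratio, in both repeats, exceeds the weak agonist control mean by 3 SD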). Conditions: DAMGO EC20, Fluo-4 calcium flux, at 10 µM; hits give high values.
Test [5] deals with Short transient receptor potential channel 4 (Mus musculus) (UniProt Q9QUQ5). Description: inhibitors of mouse TRPC4 channel, confirmation, cell-based, Fluo4, HEK293 TRPC4beta/mu-opioid (AID 2636;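 active = calcium signal cut by more than 3 SD below the full-agonist control yet still positive, in both repeats and the earlier primary screen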). Conditions: DAMGO, Fluo4 calcium flux, at 10 µM; hits give high values.
The target is the same in test [6]. As to the kind of experiment: inhibitors of mouse TRPC4 channel, confirmation, cell-based, second round, Fluo4, HEK293 TRPC4beta/mu-opioid, 1 µM (AID 2637;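 active = calcium signal ratio cut to more than 3 SD under the fully stimulated control mean yet still positive, in both repeats and the primary screen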;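 as to inhibition: percent of integrated ratio relative to wells lacking test compound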). Conditions: Fluo4 calcium flux, DAMGO, at 1 µM; hits give high values.
Test [7] has the same target. As to the kind of experiment: mouse TRPC4 channel activators, dose response, cell-based, HEK293 TRPC4/mu-opioid, Fluo-4 calcium (AID 434937;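 active = primary screen activator hit with a dose response curve and TRPC4 channel activation at any tested dose; inactive = no activation, no dose response, or not a primary hit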).
The target is the same in test [8]. Description: TRPC4 positive allosteric modulators, dose response, cell-based, HEK293 TRPC4/mu-opioid, Fluo-4 calcium, EC20 DAMGO (AID 434941).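 Also: calcium entry triggered by an EC20 dose of DAMGO at the co-expressed mu-opioid receptor.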
Test [9] concerns the target Short transient receptor potential channel 6 (Mus musculus) (UniProt Q61143). As to the kind of experiment: inhibition of mouse TRPC6 channel, confirmation, selectivity assay for TRPC4 inhibitor project, cell-based, HEK293, membrane potential dye, duplicate (AID 434948;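 active = active in primary screen and both duplicates, each dropping signal beyond three positive-control SD with fluorescence still positive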). Conditions: HEK293 TRPC6, membrane potential dye fluorescence, at 10 µM, stimulated with maximal-effect acetylcholine; hits give high values.

For test [10] the target is unchanged. As to the kind of experiment: activation of mouse TRPC6 channel, confirmation, selectivity assay for TRPC4 activator project, cell-based, HEK293, membrane potential dye, duplicate (AID 434950;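 active = membrane potential signal rise above negative control mean plus 3 SD in both duplicates, also active in the earlier TRPC4 screen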). Conditions: HEK293 TRPC6, membrane potential fluorescence, at 10 µM; hits give high values.
Test [11] shares this target. Description: TRPC6 potentiation by TRPC4 potentiator hits, confirmation, selectivity assay for TRPC4 potentiator project, HEK293 cells, membrane potential dye, duplicate (AID 434952;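 active = compound raising the membrane signal above positive-control mean plus 3 SD in both repeats, and a primary screen hit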). Conditions: HEK293 TRPC6, membrane potential dye fluorescence, at 10 µM, maximal acetylcholine added after compound; hits give high values.
Test [12] deals with Short transient receptor potential channel 4 (Mus musculus) (UniProt Q9QUQ5). As to the kind of experiment: calcium flux activators in TRPC4/5HT1a cells, counter-screen for TRPC4 activator project, cell-based, second counter screen, HEK293 TRPC4/5HT1a, Fluo-4 (AID 434977;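 active = calcium signal rise above buffer-control mean plus 5 SD in both duplicates, and also a hit in the primary screen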). Conditions: Fluo-4 calcium flux, at 10 µM; hits give high values.
Test [13] can be described thus: calcium flux inhibitors in TRPC4/5HT1a cells, confirmation, counter-screen for TRPC4 inhibitor project, cell-based, second counter screen, HEK293 TRPC4/5HT1a, Fluo-4 (AID 434978;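 active = primary screen active whose calcium signal fell more than 3 SD beyond the full-serotonin control mean in both duplicate plates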;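 as to outcome: serotonin given first at submaximal then at maximal dose after compound preincubation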). Conditions: Fluo-4 calcium flux, at 10 µM, serotonin added to trigger calcium flux; hits give high values.
Test [14] deals with TRPC4 (mouse), co-expressed with 5HT1a in HEK293. Description: calcium flux potentiators in TRPC4/5HT1a cells, confirmation, counter-screen for TRPC4 potentiator project, cell-based, second counter screen, HEK293 TRPC4/5HT1a, Fluo-4 (AID 434979;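 active = signal rise over 3 SD above mean of control wells given weak agonist, in both repeats and first screen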). Conditions: Fluo-4 calcium flux, at 10 µM, serotonin added at its EC20 dose; hits give high values.
The nature of test [15]: calcium flux activation in mu-opioid HEK293 cells, confirmation, counter-screen for TRPC4 activator project, cell-based, HEK293 mu-opioid receptor line (AID 449723;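 active = hit in primary screen, with calcium signal over 5 SD above buffer well mean in both duplicates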;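 also: counter screen cells carry the mu-opioid receptor alone and lack TRPC4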). Conditions: Fluo-4 calcium fluorescence, at 10 µM; hits give high values.
A short description of test [16]: calcium flux enhancement in mu-opioid HEK293 cells, confirmation, counter-screen for TRPC4 allosteric potentiator project, cell-based, HEK293 mu-opioid receptor line (AID 449724;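 active = calcium signal rise more than 3 SD above the low-dose agonist control mean, in both duplicate plates and the primary screen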;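 also: HEK293 cells carrying mu-opioid receptor only with no TRPC4 channel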). Conditions: Fluo-4 calcium flux, at 10 µM, compound added before EC20 DAMGO stimulus; hits give high values.

For some assays here: Entries with a potency or affinity are not part of this list. The source made the active and inactive calls.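 The calls were made as follows, unless noted: active = earlier screen potentiator hit that boosts the TRPC4 ion channel at some dose, with a dose response; inactive = no potentiation, no dose response, or not a prior hit.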

Broadly, the inhibition is the percentage by which the read-out fell short of the control.

Sequence of Short transient receptor potential channel 4 (Mus musculus) (Q9QUQ5 whole entry, looked up): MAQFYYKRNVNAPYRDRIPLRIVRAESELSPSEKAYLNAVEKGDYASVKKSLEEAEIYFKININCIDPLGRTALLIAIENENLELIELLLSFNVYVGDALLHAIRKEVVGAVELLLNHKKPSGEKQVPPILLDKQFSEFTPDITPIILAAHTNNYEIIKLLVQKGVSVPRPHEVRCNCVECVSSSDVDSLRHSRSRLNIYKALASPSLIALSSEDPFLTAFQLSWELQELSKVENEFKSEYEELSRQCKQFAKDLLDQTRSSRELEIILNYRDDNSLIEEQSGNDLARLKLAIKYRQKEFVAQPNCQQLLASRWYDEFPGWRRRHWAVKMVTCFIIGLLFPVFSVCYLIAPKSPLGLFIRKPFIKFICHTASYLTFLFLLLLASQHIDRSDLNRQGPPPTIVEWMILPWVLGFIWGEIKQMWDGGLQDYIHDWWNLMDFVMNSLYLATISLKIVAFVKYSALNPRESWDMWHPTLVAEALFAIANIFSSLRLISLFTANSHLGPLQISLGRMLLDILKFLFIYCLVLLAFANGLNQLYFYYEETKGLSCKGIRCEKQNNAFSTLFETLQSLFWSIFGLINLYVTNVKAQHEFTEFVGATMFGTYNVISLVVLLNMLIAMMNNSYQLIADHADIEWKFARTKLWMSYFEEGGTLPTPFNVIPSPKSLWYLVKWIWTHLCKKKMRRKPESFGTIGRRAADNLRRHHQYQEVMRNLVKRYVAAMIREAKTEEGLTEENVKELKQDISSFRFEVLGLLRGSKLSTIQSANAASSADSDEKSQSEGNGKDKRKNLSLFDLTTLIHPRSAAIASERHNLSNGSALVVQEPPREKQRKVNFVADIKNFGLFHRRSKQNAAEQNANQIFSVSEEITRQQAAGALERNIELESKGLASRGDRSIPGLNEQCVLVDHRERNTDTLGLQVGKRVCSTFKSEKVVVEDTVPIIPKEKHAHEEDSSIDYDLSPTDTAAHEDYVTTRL
Sequence of Short transient receptor potential channel 6 (Mus musculus) (Q61143 whole entry, looked up): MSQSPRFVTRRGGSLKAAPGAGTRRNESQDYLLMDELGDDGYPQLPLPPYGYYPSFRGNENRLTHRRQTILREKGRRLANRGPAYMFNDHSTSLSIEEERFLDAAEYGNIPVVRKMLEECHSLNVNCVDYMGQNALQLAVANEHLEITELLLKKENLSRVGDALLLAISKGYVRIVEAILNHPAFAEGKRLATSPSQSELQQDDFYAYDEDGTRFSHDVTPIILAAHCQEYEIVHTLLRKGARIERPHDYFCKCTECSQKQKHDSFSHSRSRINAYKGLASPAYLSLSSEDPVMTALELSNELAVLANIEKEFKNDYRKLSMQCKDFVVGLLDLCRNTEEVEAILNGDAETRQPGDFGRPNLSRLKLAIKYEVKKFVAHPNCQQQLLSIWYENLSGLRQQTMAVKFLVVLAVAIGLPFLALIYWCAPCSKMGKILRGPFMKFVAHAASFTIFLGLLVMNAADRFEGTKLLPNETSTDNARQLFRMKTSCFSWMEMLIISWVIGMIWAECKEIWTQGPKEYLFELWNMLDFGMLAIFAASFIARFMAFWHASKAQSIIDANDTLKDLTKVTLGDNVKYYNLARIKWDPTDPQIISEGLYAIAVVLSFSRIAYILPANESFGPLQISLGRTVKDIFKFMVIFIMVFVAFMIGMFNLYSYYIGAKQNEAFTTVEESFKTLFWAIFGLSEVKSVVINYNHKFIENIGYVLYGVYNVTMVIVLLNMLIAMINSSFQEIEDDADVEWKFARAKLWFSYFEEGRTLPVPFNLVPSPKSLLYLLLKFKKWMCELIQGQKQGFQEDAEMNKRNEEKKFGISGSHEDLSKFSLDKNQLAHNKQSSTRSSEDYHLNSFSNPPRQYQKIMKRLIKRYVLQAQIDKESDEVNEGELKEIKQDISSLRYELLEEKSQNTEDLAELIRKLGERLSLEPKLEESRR

`COC(=O)c1cccc(Nc2c3c(nc4ccccc24)CCC3)c1`: the outcome in test [1], in [2], in test [3], in test [4], in test [6] and in [7] was inactive. Also, the outcome in test [8], in test [9], in [10], in test [11], in test [12] and in test [14] was inactive. Further, the result in [15] and in [16] was inactive. Further, the inhibition in [5] is 96% (active); in [13], 30.4% (active).
As for `Oc1ccc(CN2CCc3ccccc3C2)c2cccnc12`, the result in test [1], in [2], in test [3], in [4], in test [7] and in test [8] was inactive. For the same molecule, the outcome in [10], in test [11], in test [12], in [14], in test [15] and in test [16] was inactive. Moreover, the inhibition is 97% (active) in test [5], 45% (active) in [6], 58% (active) in [9] and 19.6% (active) in test [13].
For the molecule `CN(C)C(CNC(=O)c1ccccc1OCc1ccc(Cl)cc1)c1ccco1` (centres undefined), the outcome in test [1], in test [2], in [3], in test [4], in test [7] and in [8] was inactive. For the same molecule, the molecule was classed as inactive in test [9], in [10], in test [11], in test [12], in test [14] and in [15]. In test [16], the result was inactive. In addition, the inhibition in test [5] is 84% (active); in [6], 62% (active); in test [13], 23% (active).
For `CCCCn1c(NCCO)nc2ccccc21`, the result in test [1], in test [2], in [3], in test [4], in test [7] and in [8] was inactive. Moreover, the outcome in [9], in test [10], in [11], in test [12], in test [14] and in test [15] was inactive. In addition, the outcome in test [16] was inactive. For the same molecule, the inhibition is 92% (active) in [5], 66% (active) in [6] and 29.5% (active) in test [13].
As for `Cc1cc2cc(C#N)c(NCCNC(=S)NCCCN3CCOCC3)nc2cc1C`, the outcome in [1], in [2], in test [3], in test [4], in test [6] and in test [7] was inactive. The result in test [8], in [9], in test [10], in [11], in [12] and in test [14] was inactive. Besides, the result in test [15] and in test [16] was inactive. The inhibition in test [5] was 94% (active); in test [13], 26.6% (active).
Consider `CCOC(=O)c1cc(C#N)c(N2CCCCC2)nc1-c1ccccc1`, for which the outcome in test [1], in [2], in [3], in [4], in test [6] and in [7] was inactive. Further, the outcome in test [8], in test [9], in test [10], in [11], in test [12] and in [13] was inactive. Besides, the result in test [14], in [15] and in test [16] was inactive. Also, in [5], the inhibition is 93% (active).
In the case of `CCC1CCCCN1Cc1nc2c(c(=O)n(C)c(=O)n2C)n1Cc1ccccc1` (centres undefined), the result in test [1], in [2], in [3], in test [4], in test [6] and in test [7] was inactive. The result in test [8], in [9], in test [10], in test [11], in test [12] and in test [14] was inactive. The outcome in test [15] and in [16] was inactive. Moreover, the inhibition in test [5] is 74% (active); in test [13], 38.1% (active).
Regarding `N=c1n(CCO)c2ccccc2n1Cc1ccc(Cl)cc1`, the result in [1], in [2], in test [3], in test [4], in test [7] and in [8] was inactive. For the same molecule, the outcome in [9], in test [10], in [11], in test [12], in test [14] and in test [15] was inactive. The outcome in test [16] was inactive. The inhibition in [5] was 96% (active); in [6], 75% (active); in test [13] it was 11.9% (active).
As for `Cc1cccc(-n2ccnc2CN2CCC(CO)(Cc3ccccc3)CC2)c1`, the result in test [1], in test [2], in test [3], in test [4], in [6] and in test [7] was inactive. Also, the result in test [8], in test [9], in [10], in test [11], in test [12] and in test [13] was inactive. The outcome in test [14], in test [15] and in test [16] was inactive. The inhibition in test [5] was 70% (active).
On to `CC(C)C(=O)Nc1ccc(C(=O)Nc2nnc(C(C)(C)C)s2)cc1`, for which the result in test [1], in test [2], in test [3], in test [4], in test [6] and in test [7] was inactive. Further, the outcome in test [8], in test [9], in test [10], in test [11], in test [12] and in test [14] was inactive. Besides, the outcome in test [15] and in [16] was inactive. Further, the inhibition is 57% (active) in [5] and 35.1% (active) in test [13].
Consider `CCOC(=O)C1(Cc2cccc(OC)c2)CCN(Cc2cccc(O)c2)CC1`, for which the outcome in test [1], in [2], in test [3], in test [4], in test [7] and in [8] was inactive. Moreover, the outcome in test [9], in test [10], in test [11], in [12], in test [13] and in test [14] was inactive. Also, the outcome in test [15] and in test [16] was inactive. Further, the inhibition in test [5] was 84% (active); in [6], 43% (active).
As to `COc1ccccc1CC(Cc1nc2ccccc2[nH]1)c1nc2ccccc2[nH]1` (centres undefined), the result in test [1], in [2], in test [3], in test [4], in test [7] and in test [8] was inactive. The call in [9], in test [10], in test [11], in test [12], in [13] and in test [14] was inactive. Further, the result in test [15] and in [16] was inactive. The figures for the inhibition in test [5] and in [6] were 83% (active) and 52% (active), respectively.
As for `O=C(Nc1ccccc1Oc1cccnc1)C1CCCN(Cc2ccc(F)cc2)C1` (centres undefined), the result in test [1], in test [2], in test [3], in [4], in [7] and in test [8] was inactive. The molecule was classed as inactive in [9], in test [10], in [11], in [12], in test [14] and in test [15]. Moreover, in test [16], the result was inactive. Further, the inhibition was 87% (active) in test [5], 43% (active) in [6] and 30.2% (active) in [13].
Take `COc1ccc(C2NC(C(=O)O)Cc3c2[nH]c2ccccc32)cc1CN1CCN(c2ccc(F)cc2)CC1` (centres undefined): the outcome in test [1], in [2], in test [3], in [4], in [6] and in [7] was inactive. The result in test [8], in test [9], in test [10], in [11], in test [12] and in test [14] was inactive. Also, the outcome in [15] and in test [16] was inactive. Besides, the inhibition in [5] was 58% (active); in [13], 41.6% (active).
